Assay in all cases: protein-binding microarray (PBM); PBM: ~300 nM protein, 6 mM HEPES pH 7.8, 80 mM KCl, 0.5 mM EDTA, 0.5 mM EGTA, 6% glycerol, 35 ng/ul poly-dIdC, 1% milk, 1 h, room temperature; Ap Aiptasia and Nv Nematostella (sea anemones) / Co Capsaspora / Aq Amphimedon (sponge) / Dm Drosophila / Hu human; RHD is the Rel homology domain; high values mean tight binding
Holding throughout (details): dsDNA, one strand shown

For one assay, the target named is T1, GST-Ap-NF-kB RHD (Exaiptasia pallida (Aiptasia), UniProt A0A913YAJ5 2-422).
T1 sequence: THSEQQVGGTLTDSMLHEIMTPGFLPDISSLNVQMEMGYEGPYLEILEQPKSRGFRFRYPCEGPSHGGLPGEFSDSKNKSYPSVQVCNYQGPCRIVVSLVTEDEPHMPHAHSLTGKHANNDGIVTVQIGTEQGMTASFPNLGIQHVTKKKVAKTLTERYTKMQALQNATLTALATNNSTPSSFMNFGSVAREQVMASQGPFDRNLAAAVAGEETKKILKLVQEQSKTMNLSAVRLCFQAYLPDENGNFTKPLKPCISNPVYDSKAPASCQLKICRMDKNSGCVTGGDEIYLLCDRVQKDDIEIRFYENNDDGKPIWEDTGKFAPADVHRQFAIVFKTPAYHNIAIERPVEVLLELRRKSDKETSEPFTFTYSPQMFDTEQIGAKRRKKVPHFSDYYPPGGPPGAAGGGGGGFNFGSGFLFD

Assay [1] deals with T2, GST-Nv-NF-kB (Cys allele) (Nematostella vectensis, UniProt E5G601 2-411).
T2 sequence: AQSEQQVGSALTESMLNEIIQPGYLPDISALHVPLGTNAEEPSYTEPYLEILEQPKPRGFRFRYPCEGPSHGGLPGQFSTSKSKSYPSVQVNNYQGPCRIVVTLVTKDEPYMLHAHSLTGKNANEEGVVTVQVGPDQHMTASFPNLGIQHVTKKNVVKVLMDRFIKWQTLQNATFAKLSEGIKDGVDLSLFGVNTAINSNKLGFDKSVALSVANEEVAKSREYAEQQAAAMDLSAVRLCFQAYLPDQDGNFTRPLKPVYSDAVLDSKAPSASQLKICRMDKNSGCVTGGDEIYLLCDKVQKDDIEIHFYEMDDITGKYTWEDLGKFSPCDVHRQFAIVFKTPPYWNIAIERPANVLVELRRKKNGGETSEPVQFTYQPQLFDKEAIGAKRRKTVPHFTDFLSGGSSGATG

Assay [2] has as its target T3, GST-Nv-NF-kB (Ser allele) (Nematostella vectensis, UniProt A7UNT2 2-411).
T3 sequence: T2 sequence with Q21R, C66S, S207N, E215Q, V217A, E225K, A268E, D399E

Another assay addresses T4, GST-Co-NF-kB (Capsaspora owczarzaki, UniProt F1ARL5 200-546).
T4 sequence: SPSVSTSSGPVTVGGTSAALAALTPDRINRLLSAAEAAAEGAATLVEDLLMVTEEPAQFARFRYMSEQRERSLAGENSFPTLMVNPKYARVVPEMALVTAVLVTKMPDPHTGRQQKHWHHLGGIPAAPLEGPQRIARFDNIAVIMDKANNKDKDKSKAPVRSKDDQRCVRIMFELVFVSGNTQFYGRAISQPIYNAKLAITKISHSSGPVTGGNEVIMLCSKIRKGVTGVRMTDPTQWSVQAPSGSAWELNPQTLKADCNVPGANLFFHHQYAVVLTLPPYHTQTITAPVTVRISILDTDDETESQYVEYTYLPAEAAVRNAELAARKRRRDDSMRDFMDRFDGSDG

Another assay has as its target T5, GST-Dm-Relish (Drosophila melanogaster, UniProt Q94527 99-473).
T5 sequence: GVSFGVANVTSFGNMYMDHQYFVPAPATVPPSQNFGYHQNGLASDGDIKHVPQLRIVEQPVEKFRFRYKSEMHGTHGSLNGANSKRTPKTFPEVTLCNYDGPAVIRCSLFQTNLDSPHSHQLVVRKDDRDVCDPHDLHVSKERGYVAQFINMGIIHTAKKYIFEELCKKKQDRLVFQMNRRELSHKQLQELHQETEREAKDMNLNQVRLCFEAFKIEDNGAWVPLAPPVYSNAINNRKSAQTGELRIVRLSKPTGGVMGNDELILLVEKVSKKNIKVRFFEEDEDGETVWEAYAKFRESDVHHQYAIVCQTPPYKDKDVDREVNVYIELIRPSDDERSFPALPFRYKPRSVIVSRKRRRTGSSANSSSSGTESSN

Another assay has as its target T6, GST-Aq-NF-kB (Amphimedon queenslandica, UniProt A9Y5G7 2-389).
T6 sequence: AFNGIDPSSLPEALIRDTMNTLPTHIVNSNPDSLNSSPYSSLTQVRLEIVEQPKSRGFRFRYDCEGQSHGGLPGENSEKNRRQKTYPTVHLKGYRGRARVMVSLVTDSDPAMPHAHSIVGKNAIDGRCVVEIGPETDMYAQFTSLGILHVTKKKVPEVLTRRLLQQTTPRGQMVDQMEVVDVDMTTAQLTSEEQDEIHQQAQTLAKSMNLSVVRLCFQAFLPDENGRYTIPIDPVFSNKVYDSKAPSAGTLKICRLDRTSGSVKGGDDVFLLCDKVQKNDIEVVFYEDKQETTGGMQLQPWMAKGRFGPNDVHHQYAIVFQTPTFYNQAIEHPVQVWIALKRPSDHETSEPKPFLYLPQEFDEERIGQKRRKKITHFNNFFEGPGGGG

The target of another assay is GST-Hu-p50 (Homo sapiens, UniProt P19838 7-356).

Numbering of substitutions follows the chain as printed.

Chain of GST-Hu-p50 (P19838 7-356): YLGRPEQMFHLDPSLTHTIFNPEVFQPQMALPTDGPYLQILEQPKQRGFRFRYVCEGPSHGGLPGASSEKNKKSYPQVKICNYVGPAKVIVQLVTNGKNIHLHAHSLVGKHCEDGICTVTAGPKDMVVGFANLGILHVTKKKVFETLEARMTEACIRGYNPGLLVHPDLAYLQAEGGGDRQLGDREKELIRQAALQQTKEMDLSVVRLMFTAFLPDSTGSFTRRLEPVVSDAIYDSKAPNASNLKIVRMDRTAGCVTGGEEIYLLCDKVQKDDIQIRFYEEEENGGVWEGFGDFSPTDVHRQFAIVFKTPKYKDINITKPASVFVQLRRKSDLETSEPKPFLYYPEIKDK

In the case of “CCGATTAACATCAAGACTTTCCCTGATGTTAATCGGGTCTTGATTCGCTTGACGCTGCTG”, the binding signal was 4.06 z-score with GST-Ap-NF-kB RHD; 5.48 z-score in assay [1]; 5.59 z-score in assay [2]; 2.92 z-score with GST-Co-NF-kB; 2.82 z-score in the assay with GST-Dm-Relish; 6.09 z-score with GST-Aq-NF-kB. In the assay with GST-Hu-p50, this sequence registered a binding signal of 4.12 z-score.
For “CCGATTAACATCAAGGGGGGAATTGATGTTAATCGGGTCTTGATTCGCTTGACGCTGCTG”, the binding signal was 7.34 z-score in the assay with GST-Ap-NF-kB RHD; 7.02 z-score in assay [1]; 7.25 z-score in assay [2]; 7.24 z-score with GST-Co-NF-kB; 5.11 z-score in the assay with GST-Dm-Relish; 5.89 z-score with GST-Aq-NF-kB. The sequence further gave a binding signal with GST-Hu-p50 of 6.3 z-score.
Consider “CCGATTAACATCAAATTCCCAATTGATGTTAATCGGGTCTTGATTCGCTTGACGCTGCTG”, for which the binding signal with GST-Ap-NF-kB RHD is 1.09 z-score; in assay [1], 3.19 z-score; in assay [2] it was 3.78 z-score; in the assay with GST-Co-NF-kB, 2.62 z-score; with GST-Dm-Relish, 3.56 z-score; in the assay with GST-Aq-NF-kB, 2.06 z-score. In the assay with GST-Hu-p50, this sequence displayed a binding signal of 2.67 z-score.
Take “CCGATTAACATCAAATTTCCCAATGATGTTAATCGGGTCTTGATTCGCTTGACGCTGCTG”: the binding signal with GST-Ap-NF-kB RHD is 2.25 z-score; in assay [1], 4.12 z-score; in assay [2], 3.77 z-score; in the assay with GST-Co-NF-kB, 3.94 z-score; with GST-Dm-Relish, 2.51 z-score; with GST-Aq-NF-kB, 3.58 z-score. For the same sequence, in the assay with GST-Hu-p50, the binding signal was 3.39 z-score.
For “CCGATTAACATCAGGGAATGTTATGATGTTAATCGGGTCTTGATTCGCTTGACGCTGCTG”, the binding signal with GST-Ap-NF-kB RHD was found to be 2.55 z-score; in assay [1], 4.38 z-score; in assay [2], 3.78 z-score; with GST-Co-NF-kB, 2.75 z-score; in the assay with GST-Dm-Relish, 1.85 z-score; with GST-Aq-NF-kB, 5.04 z-score. The sequence also had a binding signal with GST-Hu-p50 of 3.32 z-score.
Consider “CCGATTAACATCAGGATGCCCCCTGATGTTAATCGGGTCTTGATTCGCTTGACGCTGCTG”, for which the binding signal with GST-Ap-NF-kB RHD turned out to be 4.93 z-score; in assay [1], 4.06 z-score; in assay [2], 2.93 z-score; in the assay with GST-Co-NF-kB, 1.55 z-score; with GST-Dm-Relish, 4.63 z-score; with GST-Aq-NF-kB, 5.09 z-score. The binding signal with GST-Hu-p50 came out at 4.35 z-score.
“CCGATTAACATCAGTAATCCCCATGATGTTAATCGGGTCTTGATTCGCTTGACGCTGCTG”: the binding signal with GST-Ap-NF-kB RHD was found to be 6.5 z-score; in assay [1] it was 5.74 z-score; in assay [2] it was 6.91 z-score; in the assay with GST-Co-NF-kB, 3.87 z-score; in the assay with GST-Dm-Relish, 6.04 z-score; with GST-Aq-NF-kB, 4.5 z-score. The binding signal in the assay with GST-Hu-p50 came to 5.31 z-score.
As for “CCGATTAACATCAAATTTCCCCGTGATGTTAATCGGGTCTTGATTCGCTTGACGCTGCTG”, the binding signal with GST-Ap-NF-kB RHD was 8.33 z-score; in assay [1] it was 9.6 z-score; in assay [2] it was 11.4 z-score; in the assay with GST-Co-NF-kB, 9.87 z-score; in the assay with GST-Dm-Relish, 7.13 z-score; in the assay with GST-Aq-NF-kB, 7.38 z-score. The same sequence displayed a binding signal with GST-Hu-p50 of 6.52 z-score.
Turning to “CCGATTAACATCACAGAACCCCCTGATGTTAATCGGGTCTTGATTCGCTTGACGCTGCTG”, the binding signal stood at 7.53 z-score with GST-Ap-NF-kB RHD; 5.51 z-score in assay [1]; 7.39 z-score in assay [2]; 2.33 z-score in the assay with GST-Co-NF-kB; 7.46 z-score in the assay with GST-Dm-Relish; 5.42 z-score in the assay with GST-Aq-NF-kB. In addition, in the assay with GST-Hu-p50, the binding signal came out at 6.43 z-score.
Turning to “CCGATTAACATCAACAAACCCCCTGATGTTAATCGGGTCTTGATTCGCTTGACGCTGCTG”, the binding signal with GST-Ap-NF-kB RHD is 6.74 z-score; in assay [1], 5.37 z-score; in assay [2] it was 6.79 z-score; in the assay with GST-Co-NF-kB, 2.52 z-score; with GST-Dm-Relish it was 7.26 z-score; with GST-Aq-NF-kB, 5.03 z-score. Also, the binding signal with GST-Hu-p50 came out at 6.59 z-score.
As for “CCGATTAACATCAGGGGGTGGGATGATGTTAATCGGGTCTTGATTCGCTTGACGCTGCTG”, the binding signal stood at 2.8 z-score with GST-Ap-NF-kB RHD; 2.48 z-score in assay [1]; 3.52 z-score in assay [2]; 3.22 z-score with GST-Co-NF-kB; 3.58 z-score with GST-Dm-Relish; 3.34 z-score in the assay with GST-Aq-NF-kB. For the same sequence, the binding signal with GST-Hu-p50 amounted to 3.07 z-score.
For the sequence “CCGATTAACATCAAGGGGGGTATTGATGTTAATCGGGTCTTGATTCGCTTGACGCTGCTG”, the binding signal with GST-Ap-NF-kB RHD turned out to be 6 z-score; in assay [1], 4.4 z-score; in assay [2], 3.99 z-score; with GST-Co-NF-kB, 4.22 z-score; in the assay with GST-Dm-Relish, 5.14 z-score; with GST-Aq-NF-kB, 5.2 z-score. Moreover, the binding signal with GST-Hu-p50 came to 4.8 z-score.

Source of the values: article PMC5700166.
